Bioassay records: PubChem BioAssay, several laboratories
Autofluor counter: compound fluorescence in toxin protease inhibitor counterscreen. AID 624483. hit rate 3.1% among 360,000. compound autofluorescence counterscreen, microsphere flow cytometry; active compounds read high. fluorescence intensity (concentration not given with the values); in the data active means fluorescence intensity above about 16000; inconclusive means no clear call, values can overlap the other calls
BoNT-A LC inh2: BoNT A light chain protease inhibition; inhibition, % at 10 µM; multiplex microsphere protease substrate cleavage, flow cytometry; hit rate 0.17% among 360,000
MazEF act: activators of E. coli MazEF toxin-antitoxin RNase; P0AE70; activation, % at 20 µM; AID 504720; hit rate 0.32% among 350,000; FAM/BHQ RNA-DNA oligo cleavage fluorescence, 5 h; in the data active means activation above about 50%
Target sequence (P0AE70 whole entry, looked up): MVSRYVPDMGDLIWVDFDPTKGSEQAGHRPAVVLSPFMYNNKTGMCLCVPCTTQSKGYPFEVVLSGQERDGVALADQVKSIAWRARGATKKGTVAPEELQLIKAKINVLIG
Anthrax LF inh2: anthrax lethal factor protease inhibition; hit rate 0.12% among 360,000; multiplex microsphere protease cleavage assay, LF; P15917; AID 588501; inhibition, % at 10 µM
BoNT F protease: inhibitors of Botulinum neurotoxin F light chain protease | Multiplex microsphere protease cleavage assay, flow cytometry | inhibition, % at 10 µM | hit rate 0.22% among 360,000; in the data active means inhibition above about 35%, passing the limit was not always enough; inconclusive means no clear call, values can overlap the other calls
A number is an active result; - = inactive; ? = inconclusive; . = not tested or not shown. Hits are enriched below; roughly 3.6% of the tested compounds scored in any of these assays. Unless noted, no stated cut-off is given here; in the data, active means inhibition above about 30%; inconclusive means no clear call, values can overlap the other calls; inactive means below that.

SMILES	Autofluor counter	BoNT-A LC inh2	MazEF act	Anthrax LF inh2	BoNT F protease
Cc1ccc(N=Cc2ccc(O)cc2O)cc1F	21566	?	194.3	-	-
Oc1ccccc1-c1n[nH]c(-c2ccccc2O)n1	-	-	-	-	-
CCCCCn1c(SCC(=O)OCC)nc2cc(C(=O)NCc3ccco3)ccc2c1=O	21498	-	-	-	-
Cc1ccc(CNC(=O)Cn2cnc3c(NC(=O)OCc4ccccc4)ncnc32)o1	-	-	-	-	-
N/C(=N\OC(=O)c1ccc(F)cc1)c1ccccc1	22601	-	-	-	-
CC(C)(C)c1ccc(C(=O)Nc2c3c(nn2C(C)(C)C)CS(=O)(=O)C3)cc1	?	-	-	-	-
COc1ccc(N(CC(=O)N2CCc3ccccc3C2)S(C)(=O)=O)cc1OC	16881	-	-	-	-
CCN(CC)C(=O)C1=C(C)NC(=S)NC1c1cn(-c2ccccc2)nc1-c1ccc(Cl)cc1 (centres undefined)	23563	-	-	-	-
O=C(NCc1cccnc1)c1noc2c1CCCC2	21847	-	-	-	-
COC(=O)c1cnn(C(=O)c2cc(OC)ccc2Br)c1N	23297	-	-	-	-
Cc1cc(C)cc(NC(=O)CN2CCC(C(=O)c3ccccc3)CC2)c1	-	-	-	-	-
COc1ccc(C)cc1NC(=O)NCCC1=CCCCC1	21584	-	-	-	-
O=C(N/N=C\c1c(O)ccc2ccccc12)c1ccc(S(=O)(=O)N2CCCCC2)cc1	-	31.9	-	-	-
Cc1c(OCc2nn[nH]n2)ccc2c(-c3ccccc3)cc(=O)oc12	-	-	-	-	-
CCN(c1ccc(OC)cc1)S(=O)(=O)c1ccc2c(c1)CCN2C(=O)CCC(=O)O	16864	-	-	-	-
CN(C(=O)COC(=O)C1CSC2(C)CCC(=O)N12)c1ccccc1 (centres undefined)	-	-	-	-	-
CCOc1ccccc1-n1c(SCC(=O)N2CCCc3ccccc32)nnc1-c1cccnc1	-	-	-	-	-
COc1ccccc1/C=C/CN1CCOCC1	22191	-	-	-	-
Cc1cccc(Cn2cnc3c(nnn3Cc3ccccc3F)c2=O)c1	22956	-	-	-	-
O=C(CN1C(=O)c2ccccc2S1(=O)=O)Nc1cc(S(=O)(=O)N2CCCCC2)ccc1Cl	-	-	-	-	-
COc1ccc(CNC(=O)c2cc(-c3ccco3)on2)cc1	20809	-	-	-	-
Cc1cccc(NC(=S)N(CCN(C)C)C(C)c2ccccn2)c1 (centres undefined)	22805	-	-	-	-
CC(C)OC(=O)NCCOC(=O)Nc1ccc(Cl)cc1	-	-	-	-	-
C=C(C)CSc1nnc([C@@H](NC(=O)OC(C)(C)C)C(C)CC)o1 (some centres undefined)	20796	?	-	-	-
CC(CN1CCOCC1)OC(=O)c1ccccc1 (centres undefined)	-	?	-	-	?
SMILES	Autofluor counter	BoNT-A LC inh2	MazEF act	Anthrax LF inh2	BoNT F protease
COCCNc1nc(-c2cc(F)ccc2C)c2sc(-c3ccccc3)cc2n1	-	-	.	-	-
COc1cccc(-n2nnc3c(=O)n(Cc4ccc(C)cc4)cnc32)c1	-	-	-	-	-
O=C(NCCc1ccccc1)c1noc2c1CCCCC2	19823	-	-	-	-
CCN(CC(=O)Nc1c(F)cccc1F)C(=O)c1cc2ccccc2oc1=O	-	-	-	-	-
COc1ccc(C(=O)N2CCCCCC2)cc1OC1CCN(C(C)=O)CC1	?	-	-	-	-
Cc1ccc(C(=O)N2CCN(c3ccc(N4CCOCC4)nn3)CC2)cc1	-	-	-	-	-
Cc1cc(NS(=O)(=O)c2ccc(NC(=O)C(C)Oc3cc(C)c(Cl)c(C)c3)cc2)no1 (centres undefined)	-	-	-	-	-
CC1=CC(C)(C)N=C(Nc2nc(C)c3cc(C)cc(C)c3n2)N1	-	-	-	-	-
CCn1nc(C)c(CN2CCC(n3nccc3NC(=O)Cc3ccccc3)CC2)c1C	-	-	-	-	-
CC1CN(C(=O)c2cc(F)c(F)cc2Cl)CC(C)O1 (centres undefined)	-	-	-	-	-
COc1nc(C)cc(C)c1S(=O)(=O)c1ccccc1C	-	-	-	-	?
O=C(N/N=C/c1c(O)ccc2ccccc12)c1ccc(CO)nc1	-	-	-	-	40.0
COc1ccccc1NC(=O)N(C)C[C@H]1OCc2cnnn2CCCC(=O)N([C@@H](C)CO)C[C@H]1C	-	-	-	-	-
CCCCOc1cccc(C(=O)Nc2ccc(S(=O)(=O)Nc3cc(C)on3)cc2)c1	-	-	-	-	-
O=C(Nc1cccc(C(F)(F)F)c1)Nc1ccc2nc([C@@H]3O[C@H](CO)[C@@H](O)[C@H](O)[C@H]3O)[nH]c2c1	-	-	.	-	-
COC(=O)c1cccc(COC(=O)c2ccc(CS(=O)(=O)c3ccc(C)cc3)cc2)c1	-	-	-	-	-
COc1cccc(-c2nn3c(-c4ccco4)nnc3s2)c1	-	-	-	-	-
CNC(=O)COC(=O)c1[nH]c(C)c(C(C)=O)c1C	16399	?	-	-	-
Cn1nc(C(F)(F)F)c(C(=O)Nc2ccc(F)cc2F)c1Sc1ccc(C(F)(F)F)cc1	22356	-	-	-	-
CCCC(C(=O)NC1CCCC1)N(C(=O)Cn1nnc(-c2ccc(C)o2)n1)C1CCCC1 (centres undefined)	25114	-	-	-	-
CC(Nc1cc(N2CCN(C(=O)C(C)(C)C)CC2)ccc1[N+](=O)[O-])c1ccccc1 (centres undefined)	23558	-	-	-	-
O=C(CN1C(=O)C2(OCCCO2)c2ccccc21)NCc1ccccc1	17108	-	-	-	-
Cn1cccc1/C=N/NC(=O)c1cccs1	-	-	-	-	-
CCN1C(=O)[C@H]2[C@@H](c3ccc(C)cc3)N[C@]3(CCCN(Cc4cccn4C)C3=O)[C@H]2C1=O	-	-	-	-	-
COc1ccc([C@H]2/C=C\CN(C(=O)C3CC3)[C@@H](C)C(=O)N2Cc2ccc(F)cc2)cc1	-	-	-	-	-
SMILES	Autofluor counter	BoNT-A LC inh2	MazEF act	Anthrax LF inh2	BoNT F protease
COc1ccc(NC(=O)c2cc(-c3ccc(F)cc3OC)n[nH]2)c(C)c1	-	-	.	-	-
COC(=O)CC1NCCNC1=O (centres undefined)	-	-	-	-	-
CC(OC(=O)CNC(=O)C12CC3CC(CC(C3)C1)C2)C(=O)Nc1ncc(Cl)cc1Cl (centres undefined)	18610	-	-	-	-
O=C(NCCC1=CCCCC1)c1[nH]c(C(F)(F)F)nc1-c1ccccc1	-	-	.	-	-
COC(=O)CN(c1ccc2c(c1)OCO2)S(C)(=O)=O	24591	-	-	-	-
Nc1c(C(=O)NC2CCCC2)c2nc3ccccc3nc2n1N	-	-	-	-	-
COc1cccc(CN(C)C(=O)c2cccc(S(=O)(=O)NCc3ccccc3)c2)c1OC	?	-	-	-	-
O=C(c1cccc(C(F)(F)F)c1)N1CCC(O)(CS(=O)(=O)Cc2ccccc2Cl)CC1	20377	?	-	-	-
